Bioassay records (PubChem BioAssay)
SARS PLpro yeast = inhibitors of SARS-CoV papain-like protease in yeast; S. cerevisiae expressing SARS-CoV PLpro, growth rescue; Potency, µM (series often up to 32.9 µM), for inactives: top-dose activity, positive = growth rescue, hits mostly activators; 330,000 tested, 0.19% active; calls by dose curve; note: 0% is about no effect; nearly all actives have a fitted effect of over 55% in size
Pf growth 96h = P. falciparum growth inhibition at 96 hours; P. falciparum luciferase reporter growth, 96 h; Potency, µM (highest dose often 28.7 µM), for inactives: at the highest dose activity change, negative = inhibition, usual class: inhibitors; 320,000 tested, 6.9% active; AID 504834; note: % is set by controls: 0 for no effect and ±100 for the full control effect
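Cell-based qHTS: luciferase-tagged P. falciparum in erythrocytes (2% hematocrit, 0.05% parasitemia final) incubated with compounds for 96 hours, 37 C, 5% CO2; luciferase detection reagent then added and luminescence measured.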
Pf growth 48h = P. falciparum growth inhibition at 48 hours (one generation); P. falciparum luciferase growth in erythrocytes, 48 h; Potency, µM (top dose mostly 28.7 µM), inactives show at the top dose activity change, negative = inhibition, hits mostly inhibitors; 310,000 tested, 5.9% active; note: % is set by controls: 0 for no effect and ±100 for the full control effect
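Parasite viability was followed by luminescence of a genomically integrated firefly luciferase. Cultures held 0.1% parasitemia at 2% hematocrit (final), incubated under 5% CO2 at 37 C.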
AMA1 RON2 block = disrupts binding of P. falciparum AMA1 to RON2; AlphaScreen AMA1-biotinylated RON2 peptide binding; 360,000 tested, 0.2% active; Potency, µM (highest dose often 58.2 µM), for inactives: at the top dose activity change, negative = inhibition, most hits filed as inhibitors;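 note: 0% = vehicle wells and -100% = peptide control; nearly all actives have a fitted effect of over 45% in size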
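AMA1 (3D7) with his tag at 25 nM final met compounds first, then biotinylated RON2 peptide at 25 nM; detection used donor plus acceptor beads, 10 µg/mL apiece, read by AlphaScreen after 30 min at room temperature.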
An asterisk follows results filed as active; [ ] = remark or other dose. Sampled rows, rich in hits. Any-hit rate of the full collection: about 9.4%. Unless noted, calls come from the whole dose curve; as a rule, active = well fitted curve in the direction sought with a large enough effect; inconclusive = small, poorly fitted or top-dose-only effect, or another doubt; inactive = no such curve, though single readings can be large; an effect the other way counts as inactive or inconclusive. Potency is the fitted concentration of half-maximal effect.

O=C(c1ccc2c3c(cccc13)CC2)C1CCCN(C(=O)c2cc[n+]([O-])cc2)C1 (stereo not drawn) was read as SARS PLpro yeast -1.8%, Pf growth 96h 2.94µM*, Pf growth 48h -6.4% and AMA1 RON2 block 2.3%.
`O=C(c1ccc(S(=O)(=O)c2ccccc2Cl)c([N+](=O)[O-])c1)N1CCCCCC1` gave SARS PLpro yeast 12.3%, Pf growth 96h 13.1µM*, Pf growth 48h inconclusive and AMA1 RON2 block 1.7%.
`CC(=O)O[C@H]1CC[C@@]2(C)C(=CC[C@H]3[C@@H]4CC[C@H](C5(C)OCCO5)[C@@]4(C)CC[C@@H]32)C1` gave SARS PLpro yeast 2.4%, Pf growth 96h inconclusive, Pf growth 48h -20.6% and AMA1 RON2 block -2.2%.
COc1ccc(OC(C)C(=O)Nc2ccc([N+](=O)[O-])cc2)cc1 (stereo not drawn) was read as SARS PLpro yeast 4.1%, Pf growth 96h 14.7µM*, Pf growth 48h inconclusive and AMA1 RON2 block -20.3%.
Screening COc1cc(CNC(C)(C)CO)cc(Br)c1OCc1ccc(Cl)cc1 returned SARS PLpro yeast -14.2%, Pf growth 96h inconclusive, Pf growth 48h 13.1µM* and AMA1 RON2 block 3.3%.
Screening S=C(/N=c1/sccn1Cc1ccccc1)NC1CC1 returned SARS PLpro yeast -5.3%, Pf growth 96h 11.7µM*, Pf growth 48h inconclusive and AMA1 RON2 block -3.5%.
For CCC(C)n1c(O)c(C(c2ccccn2)c2c(O)n(C(C)CC)c(=S)[nH]c2=O)c(=O)[nH]c1=S (stereo not drawn) the results were SARS PLpro yeast 5.5%, Pf growth 96h 36.9%, Pf growth 48h 14.0% and AMA1 RON2 block -0.5%.
For Cc1csc(NC(=O)C(C)Oc2ccc(Cl)cc2C)n1 (stereo not drawn) the results were SARS PLpro yeast -27.3%, Pf growth 96h inconclusive, Pf growth 48h 13.1µM* and AMA1 RON2 block -3.6%.
For CCOc1ccc(NC(=O)c2cc3cc4ccc(OC)cc4nc3o2)cc1 the results were SARS PLpro yeast 1.6%, Pf growth 96h 5.22µM* and AMA1 RON2 block -8.2%.
Screening O=C(Cc1csc(-c2ccc(F)cc2)n1)Nc1cccc(S(=O)(=O)NC2=NCCC2)c1 returned SARS PLpro yeast 5.7%, Pf growth 96h 6.57µM*, Pf growth 48h -28.7% and AMA1 RON2 block 10.3%.
Screening O=C(Nc1nc(-c2ccccn2)cs1)c1ccc2c(c1)OCCO2 returned SARS PLpro yeast -3.1%, Pf growth 96h inconclusive, Pf growth 48h 220.4% and AMA1 RON2 block 28.2%.
CC(=C/c1ccccc1)/C=N/NC(=O)c1cccs1 was read as SARS PLpro yeast -1.4%, Pf growth 96h -66.4%, Pf growth 48h 254.4% and AMA1 RON2 block -12.7%.
`O=C(c1cccc(Cl)c1)N1CCN(Cc2ccncc2)CC1` gave SARS PLpro yeast -24.2%, Pf growth 96h -11.8%, Pf growth 48h -8.2% and AMA1 RON2 block -9.5%.
For Cn1c(CCCC(=O)O)nc2cc(N(CCCl)CCCl)ccc21 the results were Pf growth 96h inconclusive and Pf growth 48h 2.6%.
`C#CCn1c(=NC(=O)c2ccc(S(=O)(=O)N3CCCc4ccccc43)cc2)sc2cc(S(N)(=O)=O)ccc21` gave SARS PLpro yeast 8.8%, Pf growth 96h 2.94µM*, Pf growth 48h 9.28µM* and AMA1 RON2 block 6.8%.
For Cc1ccc(S(=O)(=O)N(C)Cc2cc3ccccc3[nH]c2=O)cc1 the results were SARS PLpro yeast 1.4%, Pf growth 96h 9.28µM*, Pf growth 48h inconclusive and AMA1 RON2 block 36.8%.
Screening C#CCOCCOCCOCCNc1nc(N2CCN(C(=O)CCCCCCCCCCNC(=O)[C@H](CCCCN)n3cc(C)nn3)CC2)nc(N2CCN(C(=O)CCCCCCCCCCNC(=O)[C@@H]([C@H](C)O)n3cc(C)nn3)CC2)n1 returned SARS PLpro yeast 7.7%, Pf growth 96h 1.17µM*, Pf growth 48h 2.08µM* and AMA1 RON2 block -17.7%.
Screening O=C(O)c1cc[c]([Hg][Cl])cc1 returned SARS PLpro yeast -0.5%, Pf growth 96h 5.22µM*, Pf growth 48h 5.86µM* and AMA1 RON2 block -3.0%.
CCOc1ccc(CCNC(=O)CSc2nn(-c3ccc(C)c(Cl)c3)c(=S)s2)cc1OCC was read as SARS PLpro yeast 19.0%, Pf growth 96h inconclusive, Pf growth 48h inconclusive and AMA1 RON2 block -8.9%.
Screening Cc1cccc(NC(=O)N2CCCC2C(=O)NCc2ccccc2)c1 (stereo not drawn) returned SARS PLpro yeast 5.5%, Pf growth 96h 9.28µM*, Pf growth 48h -9.4% and AMA1 RON2 block -3.9%.
